These results are taken from paper PMC7862700, “An all-to-all approach to the identification of sequence-specific readers for epigenetic DNA modifications on cytosine”.

Common to all, as to assay: DAPPL (digital affinity profiling via proximity ligation, sequencing); 10 mM Tris-HCl pH 7.5, 50 mM NaCl, 1 mM DTT, 4% glycerol, room temperature, 30 min; GST-TFs on glutathione beads, 16-mer random dsDNA library, 0.1% formaldehyde crosslink after washing; high values mean tight binding
What all share (conditions): protein: recombinant; tags: N-terminal GST; dsDNA, one strand shown

In one assay the target is T1, ELK1 (Homo sapiens, UniProt P19419 1-428).
T1 sequence: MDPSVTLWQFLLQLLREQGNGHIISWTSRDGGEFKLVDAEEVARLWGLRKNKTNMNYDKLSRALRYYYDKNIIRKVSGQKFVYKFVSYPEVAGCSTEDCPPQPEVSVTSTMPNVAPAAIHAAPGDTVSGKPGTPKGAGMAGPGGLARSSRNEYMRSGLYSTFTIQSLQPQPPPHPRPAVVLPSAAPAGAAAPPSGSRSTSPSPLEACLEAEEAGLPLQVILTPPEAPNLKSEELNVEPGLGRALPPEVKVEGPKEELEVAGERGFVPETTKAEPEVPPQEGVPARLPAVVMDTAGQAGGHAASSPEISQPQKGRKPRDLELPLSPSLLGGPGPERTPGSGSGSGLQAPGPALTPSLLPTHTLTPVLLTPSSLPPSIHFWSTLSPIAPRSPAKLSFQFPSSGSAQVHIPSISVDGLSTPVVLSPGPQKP
In a few lines: (§1)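 Each value of binding signal is a hexamer's read frequency for a factor divided by the same hexamer's frequency in the tag-only sample. Barcoded, bead-captured GST fusions of human transcription factors made in yeast were pooled with that sample and incubated with 200 nmole of a random double-stranded 16-mer DNA library in Tris/NaCl/DTT/glycerol buffer at room temperature for 30 min. Washing, 0.1% formaldehyde crosslinking, proximity ligation, PCR and Illumina NextSeq500 sequencing followed.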

For the next assay, the target named is T2, GABPA (Homo sapiens, UniProt Q06546 1-454).
T2 sequence: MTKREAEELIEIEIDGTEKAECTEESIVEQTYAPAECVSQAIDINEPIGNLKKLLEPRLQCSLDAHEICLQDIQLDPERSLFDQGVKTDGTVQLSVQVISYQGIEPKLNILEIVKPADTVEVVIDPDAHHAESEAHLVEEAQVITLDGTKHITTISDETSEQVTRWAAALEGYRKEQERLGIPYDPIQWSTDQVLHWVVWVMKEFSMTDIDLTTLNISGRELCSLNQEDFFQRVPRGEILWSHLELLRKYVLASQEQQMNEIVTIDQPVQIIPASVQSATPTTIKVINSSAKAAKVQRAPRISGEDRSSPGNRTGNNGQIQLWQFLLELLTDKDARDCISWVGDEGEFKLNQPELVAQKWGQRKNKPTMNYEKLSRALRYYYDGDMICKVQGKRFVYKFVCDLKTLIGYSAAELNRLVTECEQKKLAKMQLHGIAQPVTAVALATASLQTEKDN
Summed up:
as §1

Another assay has as its target T3, ERG (Homo sapiens, UniProt P11308 1-479).
T3 sequence: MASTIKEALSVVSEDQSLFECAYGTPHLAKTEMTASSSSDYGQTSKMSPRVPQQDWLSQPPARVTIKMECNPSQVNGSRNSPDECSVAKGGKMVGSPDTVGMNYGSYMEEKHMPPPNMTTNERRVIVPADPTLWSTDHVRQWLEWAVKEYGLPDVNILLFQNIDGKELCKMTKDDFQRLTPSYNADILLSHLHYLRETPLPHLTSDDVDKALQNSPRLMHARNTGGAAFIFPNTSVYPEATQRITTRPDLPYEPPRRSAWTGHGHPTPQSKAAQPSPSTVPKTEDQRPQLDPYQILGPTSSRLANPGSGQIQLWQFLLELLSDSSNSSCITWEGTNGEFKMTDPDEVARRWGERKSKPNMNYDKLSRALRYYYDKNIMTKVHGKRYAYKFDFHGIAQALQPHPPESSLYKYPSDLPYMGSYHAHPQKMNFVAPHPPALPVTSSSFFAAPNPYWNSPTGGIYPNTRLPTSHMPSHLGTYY
Summed up:
as §1

For the next assay, the target named is ELF1 (Homo sapiens, UniProt P32519 1-619). In a few lines: as §1
ELF1, sequence (P32519 whole entry): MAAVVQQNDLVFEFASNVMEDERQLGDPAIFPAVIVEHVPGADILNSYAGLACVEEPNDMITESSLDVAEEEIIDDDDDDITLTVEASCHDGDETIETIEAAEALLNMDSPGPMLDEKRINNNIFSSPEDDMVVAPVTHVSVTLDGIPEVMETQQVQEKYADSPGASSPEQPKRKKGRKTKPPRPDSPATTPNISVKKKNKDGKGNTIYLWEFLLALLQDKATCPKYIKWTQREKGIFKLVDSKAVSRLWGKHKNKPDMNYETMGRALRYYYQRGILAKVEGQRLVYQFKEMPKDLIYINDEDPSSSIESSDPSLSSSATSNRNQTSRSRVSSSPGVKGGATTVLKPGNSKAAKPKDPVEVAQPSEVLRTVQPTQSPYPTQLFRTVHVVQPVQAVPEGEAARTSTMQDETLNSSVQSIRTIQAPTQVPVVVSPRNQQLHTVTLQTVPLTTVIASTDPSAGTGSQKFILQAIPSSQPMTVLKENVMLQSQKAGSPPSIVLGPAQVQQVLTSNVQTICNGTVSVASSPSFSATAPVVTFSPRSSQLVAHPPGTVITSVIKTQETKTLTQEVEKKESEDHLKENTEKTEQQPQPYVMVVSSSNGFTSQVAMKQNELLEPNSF
In another assay the target is T4, EHF (Homo sapiens, UniProt Q9NZC4 1-300).
T4 sequence: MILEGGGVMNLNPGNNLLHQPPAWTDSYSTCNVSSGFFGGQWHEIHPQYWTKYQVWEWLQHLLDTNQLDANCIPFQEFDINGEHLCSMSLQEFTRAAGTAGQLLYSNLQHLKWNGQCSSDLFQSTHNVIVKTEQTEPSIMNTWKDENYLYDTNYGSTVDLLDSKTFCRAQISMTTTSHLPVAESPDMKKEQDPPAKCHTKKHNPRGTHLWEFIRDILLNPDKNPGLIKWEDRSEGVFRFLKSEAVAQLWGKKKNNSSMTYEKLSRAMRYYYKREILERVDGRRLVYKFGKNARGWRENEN
Summed up:
as §1

The target of the next assay is SPI1 (Homo sapiens, UniProt P17947 1-270). In a few lines: as §1
The target of a further assay is SPIB (Homo sapiens, UniProt Q01892 1-262). In a few lines:
as §1

The target of the next assay is ETV5 (Homo sapiens, UniProt P41161 1-510). Summed up: as §1
ETV5, sequence (P41161 whole entry): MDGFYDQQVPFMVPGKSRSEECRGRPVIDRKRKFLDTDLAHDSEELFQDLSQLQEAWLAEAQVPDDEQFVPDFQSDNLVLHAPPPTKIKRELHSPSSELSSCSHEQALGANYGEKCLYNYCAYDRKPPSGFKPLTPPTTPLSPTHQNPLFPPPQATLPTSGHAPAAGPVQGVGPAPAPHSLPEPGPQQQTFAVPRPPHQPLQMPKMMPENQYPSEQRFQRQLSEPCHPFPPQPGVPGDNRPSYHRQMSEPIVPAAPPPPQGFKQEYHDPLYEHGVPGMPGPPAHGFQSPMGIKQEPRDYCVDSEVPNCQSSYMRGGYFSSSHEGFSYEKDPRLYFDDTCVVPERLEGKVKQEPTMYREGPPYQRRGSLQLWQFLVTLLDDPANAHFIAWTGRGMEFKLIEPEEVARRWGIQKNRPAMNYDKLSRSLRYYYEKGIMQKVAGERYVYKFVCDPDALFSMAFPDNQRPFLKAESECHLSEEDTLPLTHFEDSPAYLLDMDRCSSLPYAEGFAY
The target in a further assay is ELF4 (Homo sapiens, UniProt Q99607 1-663). Summed up:
as §1

A further assay has as its target T5, ELK4 (Homo sapiens, UniProt P28324-2 1-405).
T5 sequence: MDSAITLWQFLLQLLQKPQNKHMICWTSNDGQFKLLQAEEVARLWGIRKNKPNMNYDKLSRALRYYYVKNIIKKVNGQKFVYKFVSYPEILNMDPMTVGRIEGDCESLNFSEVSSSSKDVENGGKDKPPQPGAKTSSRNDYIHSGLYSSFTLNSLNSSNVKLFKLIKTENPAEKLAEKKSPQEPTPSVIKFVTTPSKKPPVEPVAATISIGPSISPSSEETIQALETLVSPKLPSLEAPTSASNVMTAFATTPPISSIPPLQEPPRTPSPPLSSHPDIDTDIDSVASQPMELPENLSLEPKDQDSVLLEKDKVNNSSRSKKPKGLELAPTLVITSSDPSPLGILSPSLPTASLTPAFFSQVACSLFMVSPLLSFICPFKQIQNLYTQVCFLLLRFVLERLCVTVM
In a few lines:
as §1

The next assay concerns the target T6, ELF3 (Homo sapiens, UniProt P78545 1-371).
T6 sequence: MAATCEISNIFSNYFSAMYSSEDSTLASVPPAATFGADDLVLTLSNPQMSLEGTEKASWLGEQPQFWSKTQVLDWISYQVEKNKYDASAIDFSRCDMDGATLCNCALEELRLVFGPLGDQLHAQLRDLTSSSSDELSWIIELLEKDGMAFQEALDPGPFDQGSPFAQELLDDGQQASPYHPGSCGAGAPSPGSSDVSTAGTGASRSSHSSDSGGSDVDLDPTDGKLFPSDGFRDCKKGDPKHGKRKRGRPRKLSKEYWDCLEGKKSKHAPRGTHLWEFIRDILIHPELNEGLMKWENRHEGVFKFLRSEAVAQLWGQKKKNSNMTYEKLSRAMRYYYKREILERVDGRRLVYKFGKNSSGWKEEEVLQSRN
In a few lines:
as §1

Another assay addresses ETV1 (Homo sapiens, UniProt P50549 1-477). Summed up: as §1
The next assay addresses T7, ERF (Homo sapiens, UniProt P50548 1-548).
T7 sequence: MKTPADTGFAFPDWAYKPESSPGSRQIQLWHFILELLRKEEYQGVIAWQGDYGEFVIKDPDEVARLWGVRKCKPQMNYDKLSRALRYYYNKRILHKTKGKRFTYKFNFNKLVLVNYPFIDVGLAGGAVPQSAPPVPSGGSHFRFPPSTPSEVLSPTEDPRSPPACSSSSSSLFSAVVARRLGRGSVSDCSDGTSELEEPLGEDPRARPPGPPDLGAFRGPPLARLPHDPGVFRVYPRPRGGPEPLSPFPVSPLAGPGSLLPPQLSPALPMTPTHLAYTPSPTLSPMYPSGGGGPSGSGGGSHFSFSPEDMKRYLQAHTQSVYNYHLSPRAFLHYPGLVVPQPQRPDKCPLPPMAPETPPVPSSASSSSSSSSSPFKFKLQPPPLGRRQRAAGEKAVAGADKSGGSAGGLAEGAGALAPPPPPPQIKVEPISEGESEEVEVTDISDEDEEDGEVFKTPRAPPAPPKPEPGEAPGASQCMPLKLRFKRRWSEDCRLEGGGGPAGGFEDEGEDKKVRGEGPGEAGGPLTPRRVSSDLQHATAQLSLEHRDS
Summed up: as §1

Another assay addresses T8, ETV3L (Homo sapiens, UniProt Q6ZN32 1-361).
T8 sequence: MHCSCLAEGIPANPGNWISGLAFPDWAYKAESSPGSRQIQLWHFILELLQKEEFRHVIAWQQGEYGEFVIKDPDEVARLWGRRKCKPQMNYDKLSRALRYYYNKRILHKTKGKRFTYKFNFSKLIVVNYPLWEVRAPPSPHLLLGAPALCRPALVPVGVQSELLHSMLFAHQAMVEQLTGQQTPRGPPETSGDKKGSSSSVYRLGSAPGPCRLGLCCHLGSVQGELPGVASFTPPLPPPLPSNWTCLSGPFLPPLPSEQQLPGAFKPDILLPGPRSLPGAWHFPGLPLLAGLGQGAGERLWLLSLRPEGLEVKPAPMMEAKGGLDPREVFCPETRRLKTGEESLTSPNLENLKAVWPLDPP
In a few lines: as §1

The next assay has as its target T9, ETS2 (Homo sapiens, UniProt P15036 1-469).
T9 sequence: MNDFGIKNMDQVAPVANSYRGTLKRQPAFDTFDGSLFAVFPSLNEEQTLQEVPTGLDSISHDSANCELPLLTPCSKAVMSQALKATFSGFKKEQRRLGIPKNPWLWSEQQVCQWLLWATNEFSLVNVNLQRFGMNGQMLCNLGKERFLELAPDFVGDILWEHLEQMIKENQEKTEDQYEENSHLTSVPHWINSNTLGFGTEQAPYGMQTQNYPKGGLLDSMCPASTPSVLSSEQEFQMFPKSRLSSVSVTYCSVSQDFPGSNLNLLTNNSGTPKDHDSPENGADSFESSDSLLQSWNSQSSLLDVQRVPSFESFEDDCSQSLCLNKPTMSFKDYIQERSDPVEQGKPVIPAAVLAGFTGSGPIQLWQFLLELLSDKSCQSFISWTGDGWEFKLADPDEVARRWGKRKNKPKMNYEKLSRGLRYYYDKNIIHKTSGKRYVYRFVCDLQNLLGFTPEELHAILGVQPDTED
Summed up: as §1

For the next assay, the target named is T10, SPDEF (Homo sapiens, UniProt O95238 1-335).
T10 sequence: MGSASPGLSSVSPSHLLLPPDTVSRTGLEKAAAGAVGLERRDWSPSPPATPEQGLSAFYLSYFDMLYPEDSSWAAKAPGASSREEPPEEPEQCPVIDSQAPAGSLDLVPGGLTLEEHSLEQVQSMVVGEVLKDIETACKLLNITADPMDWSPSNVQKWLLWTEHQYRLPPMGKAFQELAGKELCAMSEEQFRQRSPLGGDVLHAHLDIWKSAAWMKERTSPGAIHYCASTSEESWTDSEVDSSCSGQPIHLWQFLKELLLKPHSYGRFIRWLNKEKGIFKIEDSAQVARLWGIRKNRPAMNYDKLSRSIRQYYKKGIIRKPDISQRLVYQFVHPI
In a few lines:
as §1

A further assay concerns the target T11, ETV7 (Homo sapiens, UniProt Q9Y603 1-341).
T11 sequence: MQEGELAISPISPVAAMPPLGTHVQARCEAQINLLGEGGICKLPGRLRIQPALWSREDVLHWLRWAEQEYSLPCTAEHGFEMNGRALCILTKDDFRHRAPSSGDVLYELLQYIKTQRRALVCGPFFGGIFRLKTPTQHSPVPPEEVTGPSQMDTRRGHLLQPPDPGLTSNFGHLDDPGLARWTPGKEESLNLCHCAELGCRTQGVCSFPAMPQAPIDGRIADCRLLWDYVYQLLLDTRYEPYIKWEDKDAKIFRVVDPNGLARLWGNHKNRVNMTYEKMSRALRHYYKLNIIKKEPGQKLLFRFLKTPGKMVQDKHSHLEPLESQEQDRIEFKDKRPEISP
Summed up:
as §1

The target of a further assay is T12, ETV3 (Homo sapiens, UniProt P41162-2 1-143).
T12 sequence: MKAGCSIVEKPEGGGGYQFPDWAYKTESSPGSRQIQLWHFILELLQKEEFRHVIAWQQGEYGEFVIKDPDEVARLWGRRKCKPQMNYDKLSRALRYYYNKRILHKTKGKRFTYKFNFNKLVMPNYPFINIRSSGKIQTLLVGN
In a few lines:
as §1

The target of a further assay is ETV6 (Homo sapiens, UniProt P41212 1-452). Summed up:
as §1

ELF4, sequence (Q99607 whole entry): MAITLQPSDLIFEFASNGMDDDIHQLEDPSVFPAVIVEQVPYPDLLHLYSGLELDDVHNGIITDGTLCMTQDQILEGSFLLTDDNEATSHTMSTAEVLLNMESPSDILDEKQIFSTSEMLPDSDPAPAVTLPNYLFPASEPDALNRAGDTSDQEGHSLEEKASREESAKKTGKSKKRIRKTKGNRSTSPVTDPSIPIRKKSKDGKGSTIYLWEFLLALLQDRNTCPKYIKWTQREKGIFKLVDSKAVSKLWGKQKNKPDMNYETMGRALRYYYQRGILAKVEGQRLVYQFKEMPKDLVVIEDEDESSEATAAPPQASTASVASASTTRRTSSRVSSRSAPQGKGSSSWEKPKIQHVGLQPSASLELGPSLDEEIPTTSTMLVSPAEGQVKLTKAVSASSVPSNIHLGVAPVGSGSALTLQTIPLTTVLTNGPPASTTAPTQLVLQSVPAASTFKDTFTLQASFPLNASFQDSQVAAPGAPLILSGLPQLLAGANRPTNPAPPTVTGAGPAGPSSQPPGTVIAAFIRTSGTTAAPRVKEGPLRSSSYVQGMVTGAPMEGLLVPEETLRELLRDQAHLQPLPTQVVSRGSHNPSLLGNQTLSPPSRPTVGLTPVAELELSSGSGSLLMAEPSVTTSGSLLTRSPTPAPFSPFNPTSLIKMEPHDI
ETV1, sequence (P50549 whole entry): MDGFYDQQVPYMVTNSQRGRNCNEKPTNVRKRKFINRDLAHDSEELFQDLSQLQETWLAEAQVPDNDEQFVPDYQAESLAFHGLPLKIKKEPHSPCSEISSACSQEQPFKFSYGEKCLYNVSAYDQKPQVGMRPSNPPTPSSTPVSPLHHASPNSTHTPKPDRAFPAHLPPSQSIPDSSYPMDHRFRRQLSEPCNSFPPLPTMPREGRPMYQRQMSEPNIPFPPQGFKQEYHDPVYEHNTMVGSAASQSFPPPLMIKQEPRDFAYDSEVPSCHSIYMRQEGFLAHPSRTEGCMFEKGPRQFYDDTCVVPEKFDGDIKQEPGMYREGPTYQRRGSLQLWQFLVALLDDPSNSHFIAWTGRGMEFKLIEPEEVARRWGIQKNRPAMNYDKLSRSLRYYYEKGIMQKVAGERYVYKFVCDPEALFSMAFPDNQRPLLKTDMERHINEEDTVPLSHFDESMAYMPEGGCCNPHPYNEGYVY
SPIB, sequence (Q01892 whole entry): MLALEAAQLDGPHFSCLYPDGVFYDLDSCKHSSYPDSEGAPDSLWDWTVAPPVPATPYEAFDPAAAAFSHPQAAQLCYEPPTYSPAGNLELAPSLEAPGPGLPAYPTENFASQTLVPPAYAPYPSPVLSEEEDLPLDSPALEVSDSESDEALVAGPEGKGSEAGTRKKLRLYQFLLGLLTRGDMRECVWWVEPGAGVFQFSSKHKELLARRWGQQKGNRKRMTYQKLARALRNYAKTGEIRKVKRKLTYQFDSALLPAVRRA
ETV6, sequence (P41212 whole entry): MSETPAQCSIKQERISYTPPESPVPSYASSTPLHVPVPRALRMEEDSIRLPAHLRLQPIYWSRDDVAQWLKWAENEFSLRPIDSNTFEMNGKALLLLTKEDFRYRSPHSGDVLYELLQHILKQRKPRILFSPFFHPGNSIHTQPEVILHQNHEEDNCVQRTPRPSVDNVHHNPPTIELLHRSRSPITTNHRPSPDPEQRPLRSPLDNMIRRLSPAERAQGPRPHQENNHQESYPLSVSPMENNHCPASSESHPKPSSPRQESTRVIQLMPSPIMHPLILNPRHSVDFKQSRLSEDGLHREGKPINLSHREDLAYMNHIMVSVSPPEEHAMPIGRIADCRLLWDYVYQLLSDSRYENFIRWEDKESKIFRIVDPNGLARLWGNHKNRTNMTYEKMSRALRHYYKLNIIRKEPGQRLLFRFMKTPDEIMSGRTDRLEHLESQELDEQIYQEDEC

With GGACTT, the binding signal was 1.24 fold enrichment (6-mer frequency, TF over GST control) in the assay with ELK1; 1.16 fold enrichment (6-mer frequency, TF over GST control) with GABPA; 1.17 fold enrichment (6-mer frequency, TF over GST control) with ERG; 1.16 fold enrichment (6-mer frequency, TF over GST control) in the assay with ELF1; 1.11 fold enrichment (6-mer frequency, TF over GST control) with EHF; 1.2 fold enrichment (6-mer frequency, TF over GST control) with SPI1. The binding signal with SPIB is 1.11 fold enrichment (6-mer frequency, TF over GST control); with ETV5, 1.15 fold enrichment (6-mer frequency, TF over GST control); with ELF4, 1.09 fold enrichment (6-mer frequency, TF over GST control); in the assay with ELK4 it was 1.08 fold enrichment (6-mer frequency, TF over GST control); with ELF3, 1.06 fold enrichment (6-mer frequency, TF over GST control); with ETV1 it was 1.22 fold enrichment (6-mer frequency, TF over GST control). Also, the binding signal in the assay with ERF was 1.01 fold enrichment (6-mer frequency, TF over GST control); with ETV3L it was 1.1 fold enrichment (6-mer frequency, TF over GST control); with ETS2, 1.13 fold enrichment (6-mer frequency, TF over GST control); with SPDEF, 1.08 fold enrichment (6-mer frequency, TF over GST control); in the assay with ETV7, 1.13 fold enrichment (6-mer frequency, TF over GST control); with ETV3 it was 1.27 fold enrichment (6-mer frequency, TF over GST control). In addition, the binding signal in the assay with ETV6 was 1.13 fold enrichment (6-mer frequency, TF over GST control).
